TDP1 cell noCPT: qHTS for Inhibitors of human tyrosyl-DNA phosphodiesterase 1 (TDP1): qHTS in cells in absence of CPT. DT40 Tdp1-/- hTDP1 cells, no CPT, ATP luminescence, 48 h. Potency, µM (highest dose often 46.2 µM), for the others: at the top dose activity change, negative = growth inhibition, most hits filed as inhibitors. actives 15% (n = 420,000). AID 686978, 2013; further: potency means the concentration at half of the fitted maximal effect; nearly all actives have a fitted effect of over 55% in size
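A cellular qHTS used chicken DT40 cells lacking endogenous Tdp1 but carrying stably transfected human TDP1. Compounds were applied without camptothecin, and cell growth kinetics were judged by ATP-dependent luminescence after ≥48 hr.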
ELG1 DNA repair: inhibitors of ELG1-dependent DNA repair in HEK293T cells; HEK293T ELG1-luciferase reporter, luminescence, 16 h; DNA damage induced by 5-fluorouridine; Potency, µM (titrated, usually from 46.1 µM), without a hit: at the top dose activity change, negative = inhibition, actives largely listed as inhibitors; actives 2.3% (n = 330,000); AID 504467; further: potency means the concentration at half of the fitted maximal effect; nearly all actives have a fitted effect of over 55% in size
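Overnight (16 hr) co-exposure of 2,000 cells/well to 5-fluorouridine and compound at 37 °C preceded detection. Luciferase was quantified via ONE-Glo luminescence; loss of signal denotes inhibition.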
IL1B secr inh: inflammasome signaling inhibition, IL-1 beta readout. THP-1 LPS/ATP IL-1B secretion, AlphaLISA, 16 h; hits give low values. activity change, % at 57.5 µM. actives 4.7% (n = 360,000). AID 743279; in the data active means activity change below about -50%; inconclusive means mostly about -30% to -49%
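THP-1 cells pretreated 1 hr with compounds (up to 57.5 uM final), then stimulated with LPS (250 ng/mL final) plus ATP (1.25 mM final); secreted IL-1B measured by AlphaLISA after 16 hr, decreased signal indicating inhibition.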
HT1080 IDH1KD tx: HT-1080 IDH1 knockdown cell toxicity (counter line). HT-1080 IDH1 knockdown viability, ATP luminescence, 48 h. AID 686971. actives 2% (n = 360,000). Potency, µM (series often up to 46.1 µM), for inactives: at the top dose activity, negative = toxicity, actives largely listed as cytotoxic;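 further: potency means the concentration at half of the fitted maximal effect; 0% = DMSO wells and -100% = cell-free medium wells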
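Cytotoxicity counter-line: IDH1KD HT-1080, 48 h, CellTiter-Glo. Curves classed by r2, magnitude and activity.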
DT40 TDP1 CPT: growth inhibition of DT40 Tdp1-/-;hTDP1 cells with camptothecin (screen for TDP1 inhibitors). chicken DT40 Tdp1-/-;hTDP1 cells + 20 nM CPT, ATP luminescence, 48 h. Potency, µM (highest dose often 46.2 µM), inactives show top-dose activity change, negative = growth inhibition, hits mostly inhibitors. actives 12% (n = 420,000). AID 686979; further: potency means the concentration at half of the fitted maximal effect; nearly all actives have a fitted effect of over 55% in size
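Chicken DT40 Tdp1-/- cells complemented with human TDP1, 400 cells/well, exposed to compounds plus 20 nM camptothecin for at least 48 h at 37 C; viability read as ATP content by CellTiter-Glo luminescence.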
HT1080-NT tox: kills 2HG-producing HT-1080-NT fibrosarcoma cells. HT-1080-NT fibrosarcoma viability, CellTiter-Glo ATP luminescence, 48 h. Potency, µM (series often up to 46.1 µM), for inactives: top-dose activity, negative = less viability, usual class: cytotoxic. actives 1.6% (n = 360,000). AID 686970;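 further: NT is the 2HG producing partner of a matched IDH1 knockdown line; potency means the concentration at half of the fitted maximal effect; 0% = DMSO-treated cells and -100% = media-only wells without cells; nearly all actives have a fitted effect of over 55% in size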
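Viability of the 2HG-overproducing fibrosarcoma line after 48 hours of compound exposure at 37 degrees C was determined by luminescence with CellTiter-Glo, and concentration-effect curves were then fitted and categorized.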
* = called active by the depositor; [ ] = remark or other dose. An excerpt weighted towards active compounds, which were near 19% of everything screened. Unless noted, the call rests on the fitted dose curve; in most records, active means well fitted curve in the direction sought with a large enough effect; inconclusive means small, poorly fitted or top-dose-only effect, or another doubt; inactive means no such curve, though single readings can be large; an effect the other way counts as inactive or inconclusive. Unless noted, on the % scale 0 is the no-effect control and ±100 the full control effect.

What do the screens show for `COC(=O)c1cc2nc(-c3ccccc3)cc(C)n2n1`?
TDP1 cell noCPT: -1%; ELG1 DNA repair: -7%; IL1B secr inh: 9; HT1080 IDH1KD tx: 2%; DT40 TDP1 CPT: -1%; HT1080-NT tox: 4%

What do the screens show for `CCOc1ccccc1NC(=O)C(CC(C)C)NS(=O)(=O)c1ccc2c(c1)CCN2C(C)=O` (stereo unspecified)?
TDP1 cell noCPT: -16%; DT40 TDP1 CPT: inconclusive

How did COc1ccc(N(CC(=O)Nc2cccc(N(C)S(C)(=O)=O)c2)S(C)(=O)=O)cc1OC do in these assays?
TDP1 cell noCPT: -25%; ELG1 DNA repair: -11%; IL1B secr inh: 14; HT1080 IDH1KD tx: 8%; DT40 TDP1 CPT: -25%; HT1080-NT tox: 0%

How did COc1ccc(NC(=O)c2ccc(C)cc2)c[n+]1[O-] do in these assays?
TDP1 cell noCPT: -1%; ELG1 DNA repair: 23%; IL1B secr inh: 7; HT1080 IDH1KD tx: -10%; DT40 TDP1 CPT: inconclusive; HT1080-NT tox: -6%

How did CCCCc1c(C)nn(-c2nnc3c4ccccc4n(C)c3n2)c1C do in these assays?
TDP1 cell noCPT: 23µM*; ELG1 DNA repair: inconclusive; IL1B secr inh: 13; HT1080 IDH1KD tx: -3%; DT40 TDP1 CPT: 23µM*; HT1080-NT tox: -20%

What do the screens show for `CCOc1ccc(CN2C(=O)c3ccccc3Sc3ccc(C(=O)NCCc4ccccc4)cc32)cc1`?
TDP1 cell noCPT: inconclusive; DT40 TDP1 CPT: -28%

How did O=C(C[C@@H]1C/C=C\C[C@@H](Cc2ccc(F)cc2)C(=O)OC[C@@H](Cc2ccccc2)NC1=O)N[C@H](CO)Cc1ccccc1 do in these assays?
TDP1 cell noCPT: -23%; ELG1 DNA repair: 8%; IL1B secr inh: 76; HT1080 IDH1KD tx: 5%; DT40 TDP1 CPT: inconclusive; HT1080-NT tox: 1%

Results for Cc1cccc(C(=O)Nc2ccc(O)cc2)c1 ?
TDP1 cell noCPT: inconclusive; ELG1 DNA repair: inconclusive; IL1B secr inh: -21; HT1080 IDH1KD tx: -6%; DT40 TDP1 CPT: -21%; HT1080-NT tox: -8%

What do the screens show for `Cc1ccc(CN2C(=O)C(=O)c3cc(C)ccc32)cc1`?
TDP1 cell noCPT: 0.65µM*; ELG1 DNA repair: inconclusive; IL1B secr inh: 84; HT1080 IDH1KD tx: -10%; DT40 TDP1 CPT: 0.58µM*; HT1080-NT tox: -5%

How did Cc1ccccc1C(=O)Nc1ccccc1-c1nnn(CC(=O)Nc2ccc3c(c2)OCCO3)n1 do in these assays?
TDP1 cell noCPT: 15µM*; ELG1 DNA repair: 10%; IL1B secr inh: 32; HT1080 IDH1KD tx: -16%; DT40 TDP1 CPT: 23µM*; HT1080-NT tox: -23%

Results for O=C(NCc1ccncc1)C1Cc2c(-c3ccc4c(c3)OCO4)ccnc2O1 (stereo unspecified) ?
TDP1 cell noCPT: 13µM*; IL1B secr inh: 8; HT1080 IDH1KD tx: inconclusive; DT40 TDP1 CPT: inconclusive; HT1080-NT tox: inconclusive

Results for COc1ccccc1N1CCN(CCCCNC(=O)c2ccc3ccccc3c2)CC1 ?
TDP1 cell noCPT: 21µM*; ELG1 DNA repair: -25%; IL1B secr inh: 0; HT1080 IDH1KD tx: inconclusive; DT40 TDP1 CPT: inconclusive; HT1080-NT tox: inconclusive

Results for O=C(CN1CCN(C(=O)N2CCOCC2)CC1)Nc1cc(Cl)ccc1Cl ?
TDP1 cell noCPT: 13µM*; ELG1 DNA repair: -28%; IL1B secr inh: 20; HT1080 IDH1KD tx: -1%; DT40 TDP1 CPT: inconclusive; HT1080-NT tox: -7%

What do the screens show for `N#Cc1ccccc1-c1ccc2ncnc(N3CCNCC3)c2c1`?
TDP1 cell noCPT: 0%; DT40 TDP1 CPT: -12%

Results for O=C(CSc1nnnn1-c1ccccc1)N1CCCc2ccccc21 ?
TDP1 cell noCPT: -16%; ELG1 DNA repair: -11%; IL1B secr inh: -55*; HT1080 IDH1KD tx: 1%; DT40 TDP1 CPT: -1%; HT1080-NT tox: -1%

How did O=C(c1ccc(CNS(=O)(=O)c2cccc(Cl)c2)cc1)N1CCCC1 do in these assays?
TDP1 cell noCPT: -27%; ELG1 DNA repair: inconclusive; IL1B secr inh: 9; HT1080 IDH1KD tx: 4%; DT40 TDP1 CPT: 2%; HT1080-NT tox: 1%

Results for O=C(O)c1cccnc1SC1CC(=O)N(Cc2ccccc2)C1=O (stereo unspecified) ?
TDP1 cell noCPT: 21µM*; ELG1 DNA repair: 4%; IL1B secr inh: 2; HT1080 IDH1KD tx: 24%; DT40 TDP1 CPT: 15µM*; HT1080-NT tox: 21%

How did O=C(CC1Sc2ccccc2NC1=O)NNc1ccc(F)cc1 (stereo unspecified) do in these assays?
TDP1 cell noCPT: -8%; IL1B secr inh: -5; HT1080 IDH1KD tx: 7.3µM*; DT40 TDP1 CPT: -16%; HT1080-NT tox: inconclusive

How did COc1ccccc1N(CC(=O)N1CCN(Cc2ccccc2)CC1)S(=O)(=O)c1ccccc1 do in these assays?
TDP1 cell noCPT: 16µM*; IL1B secr inh: 0; HT1080 IDH1KD tx: 0%; DT40 TDP1 CPT: 23µM*; HT1080-NT tox: 6%

How did COC(=O)[C@@]1(Cc2ccc(F)cc2)[C@H]2c3cc(C(=O)N4CCCC4)n(CCO)c3C[C@H]2CN1C(=O)c1ccccc1 do in these assays?
TDP1 cell noCPT: -22%; ELG1 DNA repair: -13%; IL1B secr inh: -8; HT1080 IDH1KD tx: -2%; DT40 TDP1 CPT: inconclusive; HT1080-NT tox: -5%

What do the screens show for `Cc1ccc(Cl)cc1-n1ncc2c(N3CCN(Cc4ccccc4)CC3)ncnc21`?
TDP1 cell noCPT: 2.3µM*; DT40 TDP1 CPT: 2.6µM*

How did OCC[N+]1(CCc2ccccc2)CCOCC1 do in these assays?
TDP1 cell noCPT: -8%; DT40 TDP1 CPT: -13%

What do the screens show for `CCN(CC)CCCn1c(SCC(=O)Nc2cccc(F)c2)nnc1-c1ccoc1C`?
TDP1 cell noCPT: 6%; ELG1 DNA repair: 19%; IL1B secr inh: -7; HT1080 IDH1KD tx: 5%; DT40 TDP1 CPT: 0%; HT1080-NT tox: 0%

What do the screens show for `COc1ccccc1-c1ccnc(-n2ncc(C(=O)N(C)C(C)c3ccon3)c2C2CC2)n1` (stereo unspecified)?
TDP1 cell noCPT: -23%; DT40 TDP1 CPT: -11%[9.04 µM]

Screening results deposited in PubChem BioAssay by National Center for Advancing Translational Sciences (NCATS).
